# Data as given in ChEMBL document CHEMBL4888484, “Replenishing the malaria drug discovery pipeline: Screening and hit evaluation of the MMV Hit Generation Library 1 (HGL1) against asexual blood stage Plasmodium falciparum ,using a nano luciferase reporter read-out” (2022).
# Hit rate of the full screen: of about 4,800 compounds, about 410 (8.5%) showed an effect of 50% or more. Shown is part of a subset that was picked to be rich in strong results.
# Tested on: Plasmodium falciparum
# Assay: Confirmatory screen in NF54 pLDH assay, in single point, at 2uM, 72h
# Assay type: functional, Erythrocyte
# Details: timepoint 72 hour
row,SMILES,% Inhibition [%]
1,CS(=O)(=O)n1c(CCCc2ccccc2)nc2ccccc21,15
2,CCNc1ccnc(NCc2nc(-c3cccc(F)c3)c(-c3ccccn3)[nH]2)n1,22
3,O=C1CCCc2nc3[nH]n(-c4ccccc4)c(=O)c3cc21,13
4,CCc1nnc(NC(=O)NCc2c[nH]nn2)s1,-6
5,CCc1ccc(C2=C[C@@H](c3cccc(OC)c3)n3ncc(C(=O)Nc4ccc(C)cc4)c3N2)cc1,70
6,CN(C)c1ccc(-c2nc(C(F)(F)F)cc(C(F)(F)C(F)(F)F)n2)cc1,5
7,O[C@H]1Cc2ccccc2[C@H]1Nc1nc(-c2ccccn2)nc2c1CCNC2,-7
8,c1ccc2c[n+](Cc3ccc4ccccc4n3)ccc2c1,47
9,COc1ccc(OCC(=O)Nc2ccc(N3CCn4c(nc5cc(Cl)ccc54)C3)cc2OC)cc1,-5
10,Cc1ccc(C(=O)N[C@@H](C)CCc2ccccc2)cc1S(=O)(=O)N1CCN(C)CC1,-22
11,CCc1[nH]nc(NC(=O)c2c(C)ccnc2O)c1C,-11
12,O=C1[C@@H]2CCCN2C(=O)N1Cc1ccnc(OC2CCOCC2)c1,-11
13,Cc1cc(NC(=O)NC(C)C)c2[nH]c(C(=O)N3CCOCC3)c(-c3ccccc3)c2c1,9
14,CCOc1cc(CNc2cccc3ccccc23)cc(Br)c1OCC(=O)NC(C)(C)C,91
15,c1ccc(CC2CCN(c3[nH]cnc4ncnc3-4)CC2)cc1,11
16,CCC(C(=O)Nc1ccc2c(c1)CN(CCc1ccc(OC)c(OC)c1)C(=O)C(C)O2)c1ccccc1 (centres undefined),100
17,CN(CCNC(=O)CCc1cn(-c2ccccc2)nc1-c1ccc2c(c1)OCO2)C1CCCCC1,49
18,CC(C)(C)OC(=O)N1CC(NC(=O)C2CC2c2ccccc2C(F)(F)F)C1 (centres undefined),-16
19,Cc1cc(-c2ccccc2)c(C#N)c(=O)n1C(=O)c1ccc(C#N)cc1,11
20,CCc1c(C)nn(S(=O)(=O)c2ccc3ccccc3c2)c1O,-3
21,Cc1c[nH]c(=O)n1-c1ccc(C(=O)NCCc2cc(F)cc(F)c2)cc1,10
22,CCCc1noc([C@H]2CC(=O)N(c3ccccc3C)C2)n1,8
23,Cc1cccc(C)c1Oc1ccccc1NC(=O)CCc1nnc[nH]1,4
24,CCn1nc(-n2cnnc2)c(NS(=O)(=O)c2cccc(Cl)c2)c1C,3
25,Cc1ccc(C)c(-n2cnc(=O)n2[C@H]2CCN(C3CC3)C2=O)c1,51

row,SMILES,% Inhibition [%]
1,O=C(Nc1nncs1)NC(C1CC1)C1CC1,5
2,COc1ccc(CCNc2nc(-c3ccc(OC)cc3F)c3c(N)n(-c4ccc(Cl)cc4)nc3n2)cc1,40
3,CCOC(=O)[C@@H](NC(=O)Nc1ccccc1C(F)(F)F)C(F)(F)F,11
4,O=S(=O)(Cc1ccccc1)N1CCC2(CCCCC2)C1,6
5,Cc1ccc(F)cc1NC(=O)N1CCC12CCC2,11
6,N#Cc1c(-c2ccccc2)cc(-c2ccccc2)nc1S(=O)(=O)Cc1ccccc1,43
7,CCN(CC)c1nc(-c2ccccc2)c(C#N)c(N)c1C#N,12
8,Cc1ccc(C)c(N2CCN(c3ncc4c(=O)n(-c5ccc6c(c5)OCO6)c(=O)[nH]c4n3)CC2)c1,3
9,Nc1ccccc1-c1nc(Nc2ncccn2)n[nH]1,7
10,CCOCCC1(CN=C(N)N2CCCCC2)CCCC1,5
11,CC(=O)N1CCCN(C(=O)c2ccccc2)CCNC(=O)[C@@H]2CCC[C@@H]21,9
12,COc1ccc2nc(C(F)(F)F)nc(N3CCNC(=O)CCN(C(=O)C(F)=C4CCCC4)CC3)c2c1,14
13,CCOC(=O)c1ncn(C2CCCCC2)c1N,10
14,Cc1ccc(CNC(=O)[C@@H](C)C2CCOCC2)cc1C,7
15,CCc1ccc(NC(=O)c2sc3nc(C)c(C(=O)Nc4ccc(C)cc4C)c(-c4ccccc4Cl)c3c2N)cc1,5
16,CCc1ccsc1CN=C(N)NC1CCCCC1,-9
17,CCc1ccc(CN2CCC[C@H](c3ncc[nH]3)C2)nc1,52
18,Cc1noc(C)c1CN1C[C@@H]2Oc3cc(F)ccc3C(=O)N(C)[C@@H]2C1,97
19,Cc1cc(OCc2ccc(C(=O)Nc3ncn(Cc4c(F)cccc4Cl)n3)o2)ccc1Cl,0
20,CN1CCC(N2CCC(CN(Cc3ccncc3)Cc3c(F)cccc3Cl)CC2)CC1,99
21,Cc1cccc(Oc2cc(N)cc(Oc3cccc(C)c3)c2)c1,8
22,CCN(CC)C(=O)c1cnc2snc(C)c2c1N1CCC(C(=O)Nc2c(C)cc(C)cc2C)CC1,34
23,CC(CC1OCC(C[N+]2(Cc3ccccc3)CCCCC2)O1)CC(C)(C)C (centres undefined),56
24,COC1CCCCC1NC(=O)c1ccc(-c2noc(C(F)(F)F)n2)cc1 (centres undefined),8
25,COc1ccc(C(=O)c2c[nH]c(C(=O)NC[C@H]3CCCO3)c2)cc1,3

row,SMILES,% Inhibition [%]
1,CC(C)(NC(=O)CC1(O)CCCCC1)C(=O)Nc1ccccc1,5
2,CC(=O)NCCNC(=O)Nc1ccccc1N(C)C1CCCC1,-5
3,Cn1c(-c2ccc(Cl)c(Cl)c2)c[n+](CC(=O)c2ccc(-c3ccccc3)cc2)c1N,9
4,Clc1ccc(COc2ccc(Cl)cc2CNCCCn2ccnc2)c(Cl)c1,100
5,CCC(C)(CC)[C@@](O)(C#CC[N+]1(Cc2ccccc2)CCCCC1)c1ccccc1,22
6,O=C(CCc1ccc(Cl)c(C(F)(F)F)c1)N1CC[C@H](N2CCc3ccccc3C2)C1,45
7,CN1CCC(NCC[C@@H](Cc2ccccc2Cl)c2ccc(Cl)cc2)CC1,92
8,CNc1nc(Nc2ccc3c(c2)OCCO3)nc2ccccc12,103
9,O=C(Cc1ccc(C(=O)Nc2nc(-c3ccccc3)cs2)cc1)c1ccccc1,12
10,N#Cc1ccccc1OCc1csc(-c2ccccn2)n1,6
11,CCNC(=O)c1ccc(-c2nc(CS(=O)(=O)c3ccccc3)c(C)o2)cc1,-10
12,COc1ccc(NC(=O)[C@@H]2COCC(=O)N2Cc2ccc(C)cc2)cc1,7
13,COc1ccc(-c2cc3ncc(C(=O)c4cc(Cl)ccc4O)cn3n2)cc1,78
14,COc1ccc(-c2cn3cc(C)nc3n2C)cc1,0
15,Cc1cn(Cc2ncc(C(F)(F)F)cc2Cl)c(=O)[nH]c1=O,-18
16,Cc1ccc(C(=O)Nc2ccc(N3CCN(CCC#N)CC3)cc2C(=O)O)cc1,-6
17,O[C@@H](Cc1ccc2ccccc2n1)c1ccccc1,-3
18,Cc1noc(C)c1CNc1cc(S(=O)(=O)N2CCCCC2)ccc1Oc1ccccc1,14
19,Nc1c(-c2ccc(F)cc2)nsc1C(=O)NC1CCN(Cc2ccccc2)CC1,8
20,CCCn1nnc(N(C(=O)c2cc(Br)cc(C)c2OC)C(=O)c2cc(Br)cc(C)c2OC)n1,0
21,CC(C)CCO[C@@H](C)C(=O)NC1CCN(CC(=O)NC(C)C)CC1,5
22,CNCc1cc(OC)c(OC)cc1Cl,11
23,CCc1ccc(-c2cc3n(n2)C[C@@](C)(C(=O)NC2CCCCC2)N(c2cc(C)cc(C)c2)C3=O)cc1,58
24,Nc1c(-c2ccccc2)nsc1C(=O)NCC1CC1,9
25,COc1cccc(N2CCN(C(=O)c3cn4cc(-c5ccc(Cl)cc5)ccc4n3)CC2)c1,2

row,SMILES,% Inhibition [%]
1,CNc1nc(NCc2ccccc2)nc2ccccc12,91
2,CC(=O)N[C@H]1CCc2nc(N)sc2C1,13
3,CCOc1cc(Cl)c(Cl)c(C#N)c1OC(C)=O,6
4,O=C(NCCCN1CCOCC1)C1C2CCCC21 (centres undefined),8
5,Cc1ccc(C(=O)N(Cc2cccc(F)c2)c2ccc(CC(=O)N[C@@H](C)c3ccccc3)cc2)cc1,89
6,N#Cc1cc(S(=O)(=O)NCCN(C2CC2)S(=O)(=O)c2ccc(Cl)c(C#N)c2)ccc1Cl,86
7,CCn1nc(C)c(CN(C)S(=O)(=O)c2ccc(N3CCCC3=O)cc2)c1C,-1
8,COCc1cc2nn(CC(=O)Nc3ccc4c(c3)OCO4)c(=O)n2c(-c2ccccc2)n1,12
9,O=C(c1csc(C(=O)N2CCCC2)n1)N1CCN(Cc2ccccc2)CC1,-4
10,Cc1cc(C(=O)Nc2nc(-c3ccc4c(c3)CCC4)n[nH]2)no1,7
11,Fc1ccccc1N1CCN(C2CCN(Cc3c[nH]c4ccccc34)CC2)CC1,33
12,O=c1[nH]nc(-c2ccc3c(c2)CCC3)c2ccccc12,-1
13,CN(Cc1cnn(-c2ccccc2)n1)c1ncnc2[nH]ncc12,10
14,CN(C)CC(O)COc1ccc(S(=O)(=O)c2ccc(OCC(O)CN(C)C)c(Cl)c2)cc1Cl (centres undefined),61
15,COc1ccc(C(=O)C[n+]2cc(-c3ccc(OC)cc3)n3c2CCCC3)cc1,65
16,COc1cc(OC)nc(-n2nc(C)cc2C(=O)Nc2ccc(Cl)cc2)n1,18
17,O=S(=O)(NCc1ccc(C(F)(F)F)nc1N1CCC(C(F)(F)F)CC1)C(F)(F)F,8
18,Cc1cc(C(=O)NCCCS(N)(=O)=O)c(Cl)cc1F,-7
19,Cc1ccc(S(=O)(=O)N(CC(=O)NC2CCN(C)CC2)c2cccc(Cl)c2)cc1,2
20,Cc1cnc(NC(=O)c2ccc3ncoc3c2)c(Br)c1,15
21,COc1ccccc1NC(=O)CC1CS(=O)(=O)CC1CC(=O)Nc1ccccc1OC (centres undefined),13
22,COCCN(CC1CN(Cc2ccccc2OC)CC1c1ccccc1OC)C(=O)COC (centres undefined),0
23,C[C@@H](N)C(=O)N1CCc2cc(-c3ccccc3)ccc21,11
24,CC(=O)Nc1cccc(NC(=O)Cn2c(=O)n(CCc3cccs3)c(=O)c3ccccc32)c1,10
